Holding throughout (test): NCI-60 one-dose screen, 48 h (100 = growth as untreated, 0 = no growth, -100 = all killed)
Holding throughout (settings): 10 µM

Assay [1] deals with HT29 colon.
In assay [2] the test system is SNB-75 CNS.
Assay [3] relates to SNB-19 CNS.
Assay [4] relates to U251 CNS.
The test system of assay [5] is PC-3 prostate.
For assay [6], the system named is UACC-62 melanoma.
Assay [7] concerns LOX IMVI melanoma.
The subject of assay [8] is SK-MEL-28 melanoma.
For assay [9], the system named is SK-MEL-2 melanoma.
Assay [10] has as its system SK-MEL-5 melanoma.

Compounds without any hit were thinned out: in the full panel of roughly 83,000, 20% have a hit.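 For each line, cells grew in 96-well plates with the test compound present at a single concentration for 48 hours.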 Unmarked numbers belong to inactive results. Activity calls are given as the source filed them. Rule for the calls: active = growth percent below 10; inactive = the rest.

With `COc1cc(OC)cc(-c2cncn2-c2ccc(-c3nc4cc(OC)cc(OC)c4s3)cc2)c1`, the growth was 36.4% in assay [1]; 60.9% in assay [2]; 63.6% in assay [3]; 40.8% in assay [4]; 34.1% in assay [5]; 58.8% in [6]. Further, the values for the growth in assay [7], in assay [8] and in [9] were 51.4%, 82.7% and 81.1%, respectively.
For the molecule `Cc1ccc(C)c(C(O)(c2cc(C)ccc2C)C2(O)CCCCC2)c1`, the growth in assay [1] was 90%; in [2], 95.9%; in [3], 98.8%; in assay [4] it was 90.1%; in assay [10] it was 99.4%; in [6] it was 89.7%. Also, the results for the growth in assay [7] and in assay [8] were 86.6% and 105%, respectively.
Turning to `C#Cc1ccc(-n2c(/C=C/c3ccc4ccccc4n3)nc3ncccc3c2=O)cc1`, the growth is -61.4% (active) in assay [1]; -59.2% (active) in assay [2]; -0.995% (active) in [3]; -57.6% (active) in [4]; -98.2% (active) in assay [10]; -65.3% (active) in assay [6]. Besides, the growth was -50.8% (active) in assay [7], -52.8% (active) in [8] and -67% (active) in assay [9].
`O=C1Nc2ccc(Cl)cc2/C1=C\c1c(-c2ccc(Cl)cc2)nc2sc(C3CC3)nn12`: the growth in assay [1] is 61.8%; in assay [2], 11.3%; in [3] it was 74.3%; in assay [4], 52.6%; in [10] it was 72%; in assay [6] it was 38.4%. For the same molecule, the figures for the growth in assay [7], in [8] and in assay [9] were 26%, 46% and 103%, respectively.
On to `Oc1[nH]c2ccc(Cl)cc2c1/C=c1/ccc2c(c1)N=C(c1cccs1)N=2`, for which the growth in assay [1] is 43.8%; in [2], 6.31% (active); in [3], 62%; in [4], 61.3%; in assay [10] it was 52.8%; in assay [6] it was 53.6%. Further, the growth is 42.5% in [7], 71.1% in assay [8] and 73.5% in assay [9].
For `COc1cccc(NC(=O)c2sc3nc4c(cc3c2N)C(O)CCC4)c1` (stereo not given), the growth in [1] is 4.69% (active); in assay [2], 44.6%; in assay [3], 49.5%; in [4], 10.6%; in assay [10], 25.1%; in [6], 48.9%. Moreover, the growth in assay [7] is 25.8%; in [8], 56%; in assay [9], 49.5%.
Turning to `Cn1c([N+](=O)[O-])cnc1/C=C1\Oc2cc(Cl)ccc2C1=O`, the growth in assay [1] was -25.4% (active); in assay [2], 65.6%; in [3], 15.6%; in [4] it was -9% (active); in assay [10], -77.4% (active); in [6] it was 7.22% (active). Moreover, the growth in assay [7] is -60.3% (active); in assay [8] it was -9.7% (active); in assay [9], -55.2% (active).
With `CCCCCC(=O)c1ccc(OCCCN2CCN(C(=O)OCC)CC2)cc1`, the growth is 102% in [1]; 102% in assay [2]; 95.9% in [3]; 98.2% in assay [4]; 63.7% in [10]; 87% in assay [6]. Moreover, the values for the growth in assay [7], in [8] and in assay [9] were 81.7%, 98.3% and 85.5%, respectively.
For `CS(=O)(=O)Nc1ccc(Nc2c3ccccc3nc3cc(N)ccc23)cc1`, the growth was 55.9% in assay [1]; 38.8% in assay [2]; 22.2% in assay [3]; 3.29% (active) in [4]; 51.3% in assay [5]; 40.2% in assay [6]. The figures for the growth in assay [7], in assay [8] and in [9] were 23.4%, 42.3% and 25.1%, respectively.
Turning to `CC/C(=C(/c1ccc(OCCN(C)C)cc1)c1ccc(OC(=O)CCC(=O)c2c(C)[nH]c(/C=C3\N=C(c4ccc[nH]4)C=C3OC)c2C)cc1)c1ccccc1`, the growth in [1] is 6.7% (active); in [2], 28.3%; in assay [3] it was 72.7%; in [4], 12.5%; in assay [5], 19.3%; in assay [6], -13.8% (active). In addition, the growth is -45% (active) in [7], 62.1% in assay [8] and -11.4% (active) in assay [9].
Consider `COc1ccc(-c2nc3sc(-c4ccccc4)c(-c4ccccc4)n3c2/C=C/C(=O)c2ccccn2)cc1`, for which the growth in assay [1] is 34.7%; in assay [2], 29.1%; in assay [3] it was 97.1%; in [4] it was 85.4%; in [10], 70.9%; in [6], 104%. Further, the growth in assay [7] was 90.5%; in assay [8], 104%; in [9], 67.3%.
As for `Cc1cc(C)c2c(n1)sc1c(Nc3ccc(Cl)cc3)ncnc12`, the growth was 27.5% in assay [1]; 32.7% in assay [2]; 10.4% in [3]; 22.5% in assay [4]; 32.7% in assay [10]; -11% (active) in assay [6]. The values for the growth in assay [7], in assay [8] and in assay [9] were -16.9% (active), 55.3% and 82.8%, respectively.
On to `COc1ccc2c(c1)nc(N)c1c3cccnc3cn21`, for which the growth in assay [1] is -5.58% (active); in assay [2], 42%; in assay [3] it was 35.9%; in assay [4], 12.7%; in assay [10], -38.1% (active); in [6], 16%. The growth in assay [7] was 35.1%; in [8], 62.6%; in assay [9], 53.2%.
Consider `S=c1[nH]ccn1-c1c(Cl)cccc1Cl`, for which the growth in [1] was 105%; in [2], 102%; in assay [3], 90.9%; in [4], 104%; in assay [10], 106%; in assay [6] it was 97.3%. For the same molecule, the growth was 99% in assay [7], 101% in assay [8] and 140% in assay [9].
As to `NC(=O)c1ccc(-c2cccc3c(=O)nc(N4CCOCC4)oc23)cc1`, the growth in assay [1] was 101%; in assay [2] it was 74.5%; in assay [3] it was 99.1%; in assay [4], 97.7%; in [5], 89.9%; in assay [6], 92.3%. In addition, the growth is 91.1% in [7], 103% in [8] and 102% in [9].
As for `COc1ccc2c(c1)-c1c(c3cc(OC)ccc3n(CCN(C)C)c1=O)C2=O`, the growth is -63.4% (active) in assay [1]; -3.22% (active) in [2]; 32.4% in assay [3]; 20.3% in assay [4]; 11.7% in assay [10]; 36.9% in assay [6]. Moreover, the growth in assay [7] is -67.9% (active); in assay [8] it was 41.3%; in assay [9], 14.4%.
Take `Cn1c(N)c(N=Nc2ccc(S(=O)(=O)Nc3nccs3)cc2)c(=O)n(C)c1=O`: the growth in [1] was 107%; in [2] it was 94.1%; in assay [3], 104%; in assay [4] it was 99.2%; in assay [10] it was 104%; in assay [6], 106%. Moreover, the growth in [7] is 89.4%; in [8] it was 112%; in [9] it was 92.4%.
In the case of `CCCCCCCCN(CCCCCCCC)CCCCCCCCCN1CCCc2cc(OC)ccc21`, the growth is 84.8% in assay [1]; 84.5% in assay [2]; 98.3% in assay [3]; 90.7% in assay [4]; 109% in [10]; 86.8% in assay [6]. Also, the growth in assay [7] was 88.6%; in assay [8], 101%; in [9], 101%.
`O=C1Nc2ccccc2C1=NC1CCCCC1`: the growth in assay [1] is 99.2%; in assay [2] it was 88.1%; in [3] it was 111%; in assay [4], 101%; in [5], 94%; in [6] it was 105%. Besides, the growth is 87.5% in assay [7], 115% in assay [8] and 88.6% in assay [9].
For `Cc1cs/c(=N\NC(=O)c2cc(-c3cc4ccccc4o3)nn2-c2ccccc2)n1-c1ccccc1`, the growth in [1] is 93.6%; in assay [2] it was 89.7%; in assay [3] it was 92.8%; in assay [4], 87.6%; in assay [10] it was 42.5%; in [6], 79.6%. The growth in [7] was 82.7%; in assay [8], 102%; in [9], 91.6%.
For the molecule `O=[P@@]1(c2ccccc2)O[C@H](COCc2ccccc2)[C@@H](OCc2ccccc2)[C@H](OCc2ccccc2)[C@H]1O`, the growth in assay [1] was 90.8%; in assay [2], -12.1% (active); in assay [3], 55.3%; in assay [4], 39.4%; in assay [10], 73%; in assay [6] it was 50.8%. Besides, the growth in [7] was 95.7%; in assay [8] it was 97%; in [9], 67.2%.
For `ClC(Cl)(Cl)c1nc2nccnc2[nH]1`, the growth in [1] was 102%; in assay [2] it was 83.4%; in assay [3] it was 102%; in assay [4] it was 104%; in assay [10], 113%; in [6] it was 107%. The growth in assay [7] is 102%; in assay [8] it was 110%; in [9], 109%.
With `O=c1[nH]c2ccc(Cl)cc2c2ccccc12`, the growth is 70.3% in assay [1]; 33.2% in [2]; 65.9% in assay [3]; 65.9% in assay [4]; 70.6% in assay [10]; 88.3% in [6]. For the same molecule, the results for the growth in assay [7], in assay [8] and in assay [9] were 98.5%, 94.6% and 107%, respectively.
Turning to `COc1cc(Nc2ccnc(NCCNc3ccnc4cc(Cl)ccc34)n2)cc(OC)c1`, the growth in [1] is 1.76% (active); in assay [2] it was 68.7%; in assay [3], 64.2%; in [4], 9.32% (active); in [10] it was -92.8% (active); in assay [6] it was 51.1%. Besides, the growth in assay [7] is -37.2% (active); in assay [8], -94.9% (active); in [9], 48.7%.
As for `CS(=O)(=O)Nc1ccc(Nc2c3ccccc3nc3cc([N+](=O)[O-])ccc23)cc1`, the growth in [1] is 11.8%; in assay [2], 41.3%; in [3], 43.3%; in assay [4], 21%; in assay [5] it was 44.4%; in assay [6], 32.2%. Also, the growth is -27.1% (active) in assay [7], 43.4% in assay [8] and 23.3% in assay [9].
For `CCN(CC)CCNC(=O)c1ccc(NC(C)=O)cc1`, the growth in assay [1] is 102%; in assay [2] it was 112%; in assay [3] it was 98.1%; in assay [4], 93.9%; in [10] it was 103%; in assay [6] it was 94.2%. Besides, the growth in [7] was 95.3%; in [8], 118%; in [9], 115%.
`COc1cc(CNc2ccccc2C(=O)N2CCN(C(=O)c3cc(-c4cc(OC)c(OC)c(OC)c4)n4nc(-c5ccccc5)cc4n3)CC2)cc(OC)c1OC`: the growth is 12.9% in assay [1]; 33.5% in assay [2]; 64.1% in assay [3]; 35.2% in assay [4]; 16.5% in assay [10]; 27% in assay [6]. Further, the growth in assay [7] is 35.7%; in assay [8], 53%; in [9], -0.722% (active).
For `Nc1ccc2cc(S(=O)(=O)O)cc(O)c2c1N=Nc1ccc(F)cc1`, the growth is 107% in [1]; 123% in assay [2]; 104% in assay [3]; 115% in assay [4]; 108% in assay [10]; 96% in assay [6]. The growth in [7] was 93.5%; in [8], 132%; in assay [9], 101%.
Turning to `O=C(N/N=C\c1cc(Cl)ccc1[N+](=O)[O-])c1ccco1`, the growth was 107% in assay [1]; 96% in assay [2]; 102% in [3]; 97.4% in assay [4]; 100% in [5]; 101% in assay [6]. Further, the growth in assay [7] is 103%; in assay [8], 110%; in assay [9], 117%.

These data come from PubChem BioAssay (NCI).
